Screening data deposited in PubChem BioAssay by National Center for Advancing Translational Sciences (NCATS).
L3MBTL1 inh: inhibitors of human L3MBTL1 | Q9Y468 | AlphaScreen L3MBTL1–H3K9me1 peptide binding | Potency, µM (top dose mostly 57.1 µM), for inactives: at the highest dose activity, negative = inhibition, actives largely listed as inhibitors | hit rate 0.66% among 230,000; further: potency means the concentration at half of the fitted maximal effect; on the % scale 0 is the no-effect control and ±100 the full control effect; nearly all actives have a fitted effect of over 60% in size
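AlphaScreen assay: L3MBTL1 (50 nM final) was preincubated 30 min at room temperature with biotinylated H3(1-15)K9me1 peptide (75 nM final), then 30 min with library compounds; streptavidin donor and nickel chelate acceptor beads (10 ug/mL final) added, 30 min dark.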
HP1b binding inh: HP1-beta chromodomain-methylated histone interaction inhibition. P83916. AlphaScreen HP1-beta / biotin-H3K9me3 peptide binding. Potency, µM (highest dose often 114 µM), for the others: at the top dose activity change, negative = inhibition, most hits filed as inhibitors. hit rate 0.56% among 390,000; further: potency means the concentration at half of the fitted maximal effect; nearly all actives have a fitted effect of over 70% in size
Target sequence (P83916 whole entry, looked up): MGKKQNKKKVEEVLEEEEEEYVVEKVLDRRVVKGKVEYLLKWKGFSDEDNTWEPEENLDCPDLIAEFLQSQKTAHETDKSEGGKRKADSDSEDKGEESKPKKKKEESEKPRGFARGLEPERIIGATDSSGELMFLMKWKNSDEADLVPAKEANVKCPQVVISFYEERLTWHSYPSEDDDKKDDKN
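AlphaScreen: HP1-beta (50 nM) preformed 30 min with biotin-H3(1-18)K9me3 peptide (50 nM) in PBS pH 7.4, 0.01% Tween-20. Compound added for 30 min at RT, then streptavidin donor/nickel chelate acceptor beads (10 ug/mL) for 30 min.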
PI5P4K alpha inh: PI5P4K alpha (human) kinase inhibition; hit rate 1.2% among 330,000; PI5P4Kalpha enzyme, ADP-Glo luminescence, 60 min; active compounds read low; max response, %; active means max response of -50% or lower; inconclusive means between -30% and -50%; inactive means -30% or higher; further: value at the top dose of about 77 µM; on the % scale 0 is the no-effect control and ±100 the full control effect
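ADP-Glo luminescence end-point read after a 60 min room-temperature kinase reaction of PI5P4Kalpha plus substrate, initiated with ATP at 5 microM final. Buffer: 0.038 M HEPES pH 7.4, EGTA, 0.1% CHAPS, 5% DMSO.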
BAZ2B inh: BAZ2B (human) inhibition. AlphaScreen BAZ2B-H3K14Ac peptide displacement. Potency, µM (highest dose often 114 µM), without a hit: top-dose activity change, negative = inhibition, actives largely listed as inhibitors. hit rate 4.4% among 360,000. AID 504333; further: potency means the concentration at half of the fitted maximal effect; on the % scale 0 is the no-effect control and ±100 the full control effect; nearly all actives have a fitted effect of over 60% in size
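Protein-peptide AlphaScreen: BAZ2B 50 nM, b-H3K14Ac 50 nM, 1x PBS pH 7.4 + 0.01% Tween-20. Preincubation 30 min RT; cpd 30 min RT (top 110 uM); beads 20 min RT, light-protected.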
G9a inh: G9a (human) methyltransferase inhibition. Q96KQ7. G9a H3K9 monomethylation, AlphaScreen, 2 h. Potency, µM (highest dose often 102 µM), for the others: at the top dose activity, negative = inhibition, hits mostly inhibitors. hit rate 8.8% among 350,000. AID 504332; further: potency means the concentration at half of the fitted maximal effect; on the % scale 0 is the no-effect control and ±100 the full control effect; nearly all actives have a fitted effect of over 75% in size
Target sequence (Q96KQ7 913-1193 limits assumed): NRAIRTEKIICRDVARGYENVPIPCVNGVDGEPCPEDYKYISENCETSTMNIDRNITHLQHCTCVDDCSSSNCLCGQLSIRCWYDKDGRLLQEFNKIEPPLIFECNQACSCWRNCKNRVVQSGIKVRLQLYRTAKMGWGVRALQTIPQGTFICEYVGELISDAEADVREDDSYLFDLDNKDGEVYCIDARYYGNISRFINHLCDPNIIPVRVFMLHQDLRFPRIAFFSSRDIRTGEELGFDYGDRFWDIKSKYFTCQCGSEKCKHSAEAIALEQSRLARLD
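G9a (20 nM) was preincubated 15 min with compound, then reacted 2 h at room temperature with 500 nM biotin-H3K9 peptide and 20 µM SAM. Monomethyl-H3K9 detected by AlphaScreen using anti-H3K9me1 antibody.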
JMJD2A Tudor: blocks the human JMJD2A Tudor domain; AlphaScreen JMJD2A-Tudor / H3K4me3 peptide binding; hit rate 4.4% among 390,000; O75164; Potency, µM (doses to about 114 µM), for the others: top-dose activity change, negative = inhibition, most hits filed as inhibitors; further: potency means the concentration at half of the fitted maximal effect; on the % scale 0 is the no-effect control and ±100 the full control effect; nearly all actives have a fitted effect of over 50% in size
ADP-Glo counter: ADP-Glo luciferase interference, PI5P4K counter-screen; shares compounds with PI5P4K alpha inh; Potency, µM (top dose mostly 76.9 µM), without a hit: top-dose activity change, negative = inhibition, actives largely listed as inhibitors; ADP-Glo detection counter-screen, luciferase luminescence, no enzyme; 1,100 tested, under 10 active
* = called active by the depositor; ? = inconclusive; / = no result given; [ ] = dose if it differs, or a comment. The list is not random: actives were taken first. Their share in the collection is about 11%. Unless noted, the call rests on the fitted dose curve; in most records, active means well fitted curve in the direction sought with a large enough effect; inconclusive means small, poorly fitted or top-dose-only effect, or another doubt; inactive means no such curve, though single readings can be large; an effect the other way counts as inactive or inconclusive.

SMILES	L3MBTL1 inh	HP1b binding inh	PI5P4K alpha inh	BAZ2B inh	G9a inh	JMJD2A Tudor	ADP-Glo counter
COC(=O)CCC(=O)OC1(C)C(=O)C2=CN(CC3CC3)C(c3ccc(OC)cc3)=CC2=C(Br)C1=O (centres undefined)	/	-12%	-53*	-38%	?	?	-6%
CCN(CC)S(=O)(=O)c1ccc(C(=O)Nc2nnc(NC(=S)Nc3ccccc3)s2)cc1	5%	-13%	-59*	-13%	/	?	6%
COc1ccccc1C(=O)Nc1ccc(C(=O)Nc2ccccc2C(=O)O)cc1	/	18%	-80*	-9%	-20%	-10%	1%
Cc1cc(C)c2nc(-c3ccccn3)cc(C(=O)Nc3ccc(S(=O)(=O)Nc4onc(C)c4C)cc3)c2c1	?	50µM*	-66*	35µM*	13µM*	56µM*	-1%
Nc1nc(N)c2cc(S(=O)(=O)c3cccc(C(F)(F)F)c3)ccc2n1	/	/	-54*	/	/	/	-9%
CCC(C)c1nc2ccsc2c(N2CCOC2=O)c1-c1ccccc1 (centres undefined)	/	25%	-54*	/	/	-10%	2%
CCOc1ccc(NC(=O)N(C)CCc2c(C)nn(C)c2C)cc1	/	45%	/	-25%	18%[59 µM]	6%	/
Cc1cccc(OCC(=O)N(Cc2ccc(N(C)C)cc2)C2CCS(=O)(=O)C2)c1 (centres undefined)	-15%	-17%	-1	?	/	?	/
O=C(NCCc1ccc(Cl)cc1)c1ccc(CS(=O)Cc2cccc(Cl)c2)o1 (centres undefined)	/	19%	/	?	-25%[59 µM]	-16%	/
Cc1ccc(NC(=O)CN(C)C(=O)COc2ccc(C(=O)c3ccc(F)cc3)cc2)cc1	-5%	31%	-2	-33%	?	-21%	5%
CC(Nc1nc2ncn(Cc3ccccc3)c2c(=O)[nH]1)C(=O)O (centres undefined)	21%	25%	-55*	2%	-6%[59 µM]	-9%	-9%
CC(Sc1nnc(COc2ccc([N+](=O)[O-])cc2)n1C)C(=O)O (centres undefined)	7%	5%	-6	-3%	2%	-10%	/
COc1ccc(NC(=O)Cn2c(=O)n(CCCC(=O)NCc3ccccc3Cl)c(=O)c3ccccc32)c(OC)c1	/	2%	/	-7%	-11%[59 µM]	-16%	/
COc1ccccc1CN1CCCC2(CCN(C(=O)c3cnccn3)CC2)C1	/	/	/	/	6%[12.7 µM]	/	/
CCc1nnc(NC(=O)c2ccc(S(C)(=O)=O)cc2)s1	9%	1%	-53*	-5%	/	-30%[11.4 µM]	-1%
Cc1ccc(CNC(=O)COCc2cc(-c3ccc4c(c3)OCO4)on2)cc1	/	38%	/	-1%	-4%[59 µM]	-4%	/
O=C(NCc1cccc(F)c1)Nc1nnc([C@H]2C[C@H](O)[C@@H](CO)O2)s1	/	/	-50*	/	/	/	-1%
CC1CCCN(CCCNC(=O)c2cc(Sc3ccc(F)cc3)nc3ccccc23)C1 (centres undefined)	/	11%	/	-5%	-6%[59 µM]	-19%	/
Cc1ccc2sc(N(CCN(C)C)C(=O)c3ccc4ccccc4c3)nc2c1C	/	68%	-7	?	/	?	/
CN(C)C(=O)OC1=C(c2ccccc2)Sc2ccccc2-n2cccc21	/	/	/	/	-26%[59 µM]	/	/
Cc1cc(C)c(NC(=O)Cn2c(=O)n(-c3cccc(C(F)(F)F)c3)c(=O)c3c(C)c(C)sc32)c(C)c1	/	13%	/	2%	-26%[59 µM]	-13%	/
CN(C)C(=O)c1ccc(-c2ccc3ncnc(NCc4ccccc4)c3c2)cc1	/	/	/	/	9%[0.501 µM]	/	/
COc1ccc(C2=C(C)C(=O)N(Cc3ccc(C(=O)NCc4cccc(C)c4)cc3)S2(=O)=O)cc1	/	-12%	/	3%	36%[59 µM]	-12%	/
CC1CCN(S(=O)(=O)c2ccc3c(c2)N(CC(=O)NC(C)C)C(=O)CS3)CC1	/	15%	/	0%	5%[59 µM]	-15%	/
C=CCNC(=O)COC(=O)c1c2c(nc3ccccc13)CCC2	/	?	-75*	50µM*	40µM*	28µM*	-4%
SMILES	L3MBTL1 inh	HP1b binding inh	PI5P4K alpha inh	BAZ2B inh	G9a inh	JMJD2A Tudor	ADP-Glo counter
O=C(COC(=O)C1CCCCC1)Nc1ccccc1OC(F)F	21%	6%	-68*	/	56%	11µM*	-5%
COc1ccc(Cl)cc1NC(=O)CSc1nnc(C)n2c1cc1occc12	/	33%	/	-13%	6%[59 µM]	-1%	/
COc1ccccc1NC(=O)Nc1nc(CC(=O)Nc2cc(F)ccc2F)cs1	-9%	-17%	-52*	-37%	32µM*	-34%	3%
CCCc1cc(=O)[nH]c(SCC(=O)Nc2sc3c(c2C#N)CCC(C)C3)n1 (centres undefined)	-1%	-14%	-54*	-26%	50µM*	?	1%
Cc1ccccc1NC(=O)CSc1nc2[nH]c(=O)cc(O)c2s1	0%	28%	-62*	4%	?	-8%	-10%
CC(C)(C)NC(=O)C(c1ccc(C#N)cc1)n1c(=O)c(-c2ccco2)nc2ccccc21 (centres undefined)	/	/	-57*	/	/	/	2%
O=C(Nc1ccc(S(=O)(=O)Nc2nccs2)cc1)c1nn(-c2ccc(F)cc2)ccc1=O	/	-15%	-70*	25µM*	?	56µM*	-1%
CCCOc1ccc(/C=C/C(=O)Nc2sc3c(c2C(=O)OCC)CCC(C)C3)cc1OC (centres undefined)	/	25%	/	10%	0%[59 µM]	-17%	/
Cc1ccc(C(c2cc(Cl)c3cccnc3c2O)N2CCN(C)CC2)cc1 (centres undefined)	/	?	-89*	22µM*	3.5µM*	45µM*	6%
Cc1ccc(S(=O)(=O)N2[C@@H](c3ccc(C(C)(C)C)cc3)C(C(=O)O)=CC[C@H]2c2ccc(C(C)C)cc2)cc1	-13%	9%	-63*	/	/	79µM*	-10%
CCOC(=O)Cn1c(=O)n(CC2CCCO2)c2nc(-c3cccc(C)c3)nc(C(N)=O)c21 (centres undefined)	/	27%[57 µM]	/	-14%	0%[59 µM]	-1%	/
CC1(C(=O)NS(=O)(=O)C2CC2)CCN(C(=O)c2ccccc2F)C1 (centres undefined)	/	/	-78*	/	/	/	0%
CCOc1ccc(CCNS(=O)(=O)c2cn(C)cn2)cc1OCC	/	7%	-26	-16%	52%	-23%	0%
CC(/C=C1\SC(=S)N(CCC(=O)Nc2ccccc2O)C1=O)=C\c1ccccc1	/	16%	-9	1%	67%	-26%	/
Clc1cccc(-n2ncc3c(NCCCN4CCOCC4)ncnc32)c1	/	-7%	/	0%	5%[59 µM]	-20%	/
CNC(=S)N(Cc1cccs1)Cc1cc2ccc(OC)cc2[nH]c1=O	1%	33%	-60*	1%	7%[59 µM]	-3%	0%
O=C(c1ccco1)N1CCC2(CCN(Cc3ccccc3)CC2)CC1	/	/	/	/	-6%[12.7 µM]	/	/
CC(=O)Oc1ccc(C(=O)Nc2cccc(C(=O)Nc3ccccc3C(=O)O)c2)cc1	/	19%	-51*	1%	14%	-11%	3%
